In PubChem BioAssay (NCATS):
Several values for one entry are separate records, joined by “and”; a condition that tells them apart may be missing. Equal values may be shown once. Inconclusive results are not listed. Some structures have more than one record in an assay (separate samples or runs), and their calls can disagree. Activity calls are given as the source filed them. Calls come from the whole dose curve; as a rule, active = well fitted curve in the direction sought with a large enough effect; inconclusive = small, poorly fitted or top-dose-only effect, or another doubt; inactive = no such curve, though single readings can be large; an effect the other way counts as inactive or inconclusive.

How the values were obtained:
[1] = target: Glutathione peroxidase 1 (Homo sapiens) (UniProt P07203); test: Primary qHTS Assay for Inhibitors of Recombinant Selenoprotein Glutathione Peroxidase 1 (GPX1) (AID 1845191); conditions: recombinant GPX1, GR-coupled NADPH fluorescence, 15 min; series mostly up to 48.8 µM; note: nearly all actives have a fitted effect of over 65% in size; note: potency is the fitted concentration of half-maximal effect
Glutathione peroxidase 1 (Homo sapiens), sequence (P07203 whole entry, looked up): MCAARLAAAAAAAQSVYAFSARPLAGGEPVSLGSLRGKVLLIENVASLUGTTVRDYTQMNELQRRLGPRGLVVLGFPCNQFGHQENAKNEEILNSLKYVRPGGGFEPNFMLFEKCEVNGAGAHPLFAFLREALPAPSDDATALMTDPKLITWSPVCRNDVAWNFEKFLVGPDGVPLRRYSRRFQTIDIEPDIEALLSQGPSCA
Procedure, shortened: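 NADPH consumption tracked by fluorescence at 340/450 nm between t=0 and t=15 min, room temperature. Final mix: 10 nM GPX1, 100 nM glutathione reductase, 1 mM GSH, 0.5 mM NADPH, 0.5 mM cumene hydroperoxide, 0.01% BSA; 30 min compound–enzyme preincubation.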

[2] = target: Phospholipid hydroperoxide glutathione peroxidase GPX4 (Homo sapiens) (UniProt P36969); test: Primary qHTS Assay for Inhibitors of Recombinant Selenoprotein Glutathione Peroxidase 4 (GPX4) (AID 1845192); conditions: recombinant GPX4, GR-coupled NADPH fluorescence, 15 min; series mostly up to 50 µM; note: nearly all actives have a fitted effect of over 65% in size
Phospholipid hydroperoxide glutathione peroxidase GPX4 (Homo sapiens), sequence (P36969 whole entry, looked up): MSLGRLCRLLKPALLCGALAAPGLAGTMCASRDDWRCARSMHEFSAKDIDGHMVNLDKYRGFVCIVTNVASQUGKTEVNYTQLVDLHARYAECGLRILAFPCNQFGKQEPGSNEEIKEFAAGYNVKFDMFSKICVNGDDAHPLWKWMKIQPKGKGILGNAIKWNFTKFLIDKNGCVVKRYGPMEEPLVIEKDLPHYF
Procedure, shortened: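 NADPH consumption followed by fluorescence at 340/450 nm, t=0 and after 15 min at room temperature. Reaction started with cumene hydroperoxide (0.5 mM final) after 30 min compound–GPX4 preincubation; final 200 nM GPX4, 100 nM GR, 1 mM GSH, 0.5 mM NADPH.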

[3] = target: Luciferin 4-monooxygenase (Photinus pyralis) (UniProt P08659); test: Primary firefly luciferase (FLuc) qHTS assay for identification of artifact compounds. (AID 1845220); conditions: purified firefly luciferase, luminescence, 5 min; series mostly up to 54.1 µM; note: nearly all actives have a fitted effect of over 60% in size
Procedure, shortened: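 Compounds sat 15 min at room temperature with 10 uM luciferin and 10 uM ATP (pH 7.6 Tris acetate). Firefly luciferase (10 nM final) was then added, and luminescence was read 5 min later. Data normalized to no-enzyme and DMSO controls were Hill-fitted.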

[4] = Primary fluorescence-based thiol-reactive (MSTI) qHTS assay for identification of artifact compounds. (AID 1845221); conditions: MSTI thiol-reactivity probe, 1 h; series mostly up to 53.8 µM; note: nearly all actives have a fitted effect of over 65% in size; note: potency is the fitted concentration of half-maximal effect
Procedure, shortened: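 MSTI probe at 4 uM final in 2% DMSO/PBS pH 7.4; compounds, 1 h at room temperature in dark. Fluorescence Ex/Em 525/598 nm, normalised to Acetyl-MSTI and MSTI, fitted to 4-parameter Hill.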

[5] = tested on: Nanoluciferase (engineered Oplophorus gracilirostris luciferase); test: Primary Nanoluciferase (NLuc) qHTS assay for identification of artifact compounds. (AID 1845222); conditions: NLuc-conditioned medium, Nano-Glo luminescence, 5 min; series mostly up to 54.1 µM
Procedure, shortened: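 Luminescence from secreted NLuc (filtered, 1:55-diluted S16 cell medium) read 5 min after Nano-Glo substrate; compounds preincubated 15 min, RT. Hill fits of inhibition normalized to DMSO and no-enzyme.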

Measured: Potency

COc1ccc(Cl)c(Nc2ncnc3cc(OCC4CCN(C)CC4)c(OC)cc23)c1
inactive: [1] | [2] | [3] | [4] | [5]

COc1c(C(C)C)c(O)c(O)c2c1C(OC)[C@H]1OC(=O)[C@@]23CCCC(C)(C)[C@H]13 (stereo not given in full)
inactive: [1] | [2] | [3] | [5]
active: [4] 2.93 µM

CO[C@@H]1[C@H](O)CCC2(CO2)[C@H]1[C@@]1(C)O[C@@H]1CC=C(C)C (stereo not given in full)
inactive: [1] | [2] | [3] | [4] | [5]

C=C[C@](C)(O)CC[C@H]1C(C)=CC(=O)[C@H]2C(C)(C)CCC[C@]12C
inactive: [1] | [2] | [3] | [4] | [5]

COC(CCc1ccc(O)cc1)CC(=O)CCc1ccc(O)cc1 (stereo not given)
inactive: [1] | [2] | [3] | [4] | [5]

CN1CCN(c2ccc(-c3cccc(CN4CCOCC4)c3)cc2NC(=O)c2c[nH]c(=O)cc2C(F)(F)F)CC1
inactive: [1] | [2] | [3] | [4] | [5]

Cn1cc(-c2ccc3c(c2)CCN3C(=O)Cc2cccc(C(F)(F)F)c2)c2c(N)ncnc21
inactive: [2] | [3] | [5]
active: [4] 29.9 µM
inactive and 18.3 µM (active): [1]

COc1cc(O)c2c(c1)/C=C/C[C@H](O)[C@H](O)C(=O)/C=C\C[C@H](C)OC2=O
inactive: [1] | [2] | [3] | [4] | [5]
